B1: d6r1_design_ppi_593_dldesign_0_cycle1_af2pred (protein)
chain: SKNVELAEKAQEVVKRAKEVGKLVPEKAEEIISTSNQALAYALNPHTVAKGEKLLEEATKLVEEAEKEAK
B2: d6r1_design_ppi_232_dldesign_0_cycle0_af2pred (protein)
chain: AEEFAEEAKKELEEIEKMIKEGEARADGEQIAVEAIEKAGEALKKAKEFKKKDPKVGEEAAKEFLKAINEATKAANAKAAAA
B3: d6r1_design_ppi_398_dldesign_0_cycle0_af2pred (protein)
chain: STAASLATGARVIANLFERAIEAAADPATRAEAEGLARSAAEIGALIGPELAAIAEAGLAAIGDLAAMRAELERVRALAAAA
B4: d6r1_design_ppi_62_dldesign_0_cycle0_af2pred (protein)
chain: VEEARALAESAEQAAEAGSYLLAALNLERAVRLAEELARRGEGLEEVRRIAERVAEVAKRVAESPEVRERAEEILRRAKRIIEEI
B5: d6r1_design_ppi_82_dldesign_0_cycle1_af2pred (protein)
chain: AAATQQQLTQAVRDALLARVAAVAADPSQAELLRRVTRSAVLMMGALEGLEGARAFAERAIAAAAAVGPEAAAAVREGAREGLEEYAA
B6: d6r1_design_ppi_478_dldesign_0_cycle1_af2pred (protein)
chain: AAARAAAQQLLMEVAEELIKLGAKEAARLALRAIGLLLSDPAQGVAAAKEAAKKAKEEAPENGEELAKKLEEAAKLAAA
B7: d6r1_design_ppi_518_dldesign_0_cycle0_af2pred (protein)
chain: SAATLAQYNQLSGQASRLLMQAAQTGSVELAQQALQYAQQALQLAQQASANNAEGAKQLLEIAQATLAAVQ
B8: d6r1_design_ppi_617_dldesign_0_cycle0_af2pred (protein)
chain: AAARAQALLNEALALLFEAAARSRDGAPILRAASLAAQGFLTGEAAPEALAYIEAVAKEHPEVRELILEAARLFAEAAAL
B9: d6r1_design_ppi_11_dldesign_0_cycle1_af2pred (protein)
chain: EMEKAQKELLEAANKAMTTLFKAAAAASAKGDNATAGQLVEAAGEVSKLAKEAVKKSPEAMKEAAKKLKEAAAAGAKLGAA
B10: d6r1_design_ppi_13_dldesign_0_cycle1_af2pred (protein)
chain: AAEAKAAEKAARAELAKLRAVAAANPVHGGEILLAVARAAAEVNRLIAKGLAGTPEEAKAAAEAAKAAVAKARAEAAALA
B11: d6r1_design_ppi_381_dldesign_0_cycle1_af2pred (protein)
chain: DEARAIIVSSLSEAAALDPAVAPLAMRAAALSINPATAAAAMAEAIAAMRAAGATVPEVAALADRAEAAA
B12: d6r1_design_ppi_377_dldesign_0_cycle1_af2pred (protein)
chain: MEDEELAEKIRERAKEAIAQIRASSPEQAALLAGTLVAEFGEWARSGTPEVAAVAHEEMNRVTGEAAKVIA
B13: d6r1_design_ppi_229_dldesign_0_cycle0_af2pred (protein)
chain: EEARELARRTAEEAEELIKKALPEEDRELAELAGDLVRAGAEAATTNPAQGRAAFRTAAGILRSAGAEEAAEEVERRMEEMLRRIA
B14: d6r1_design_ppi_51_dldesign_0_cycle0_af2pred (protein)
chain: ALAEAQKQLAQARALVLGAEAAVEHAERSSPEEGRRALAAARDLIAQAKEKAKAAAKHPETKAEAEKLLKEAEKLEARAAAVEAAL
B15: d6r1_design_ppi_222_dldesign_0_cycle1_af2pred (protein)
chain: SAEAAALKEEAEKLGKEALAAAEELKKVDPEKGERLKSQIKGLELQAISSYDLAAVNPAALATAKKAREQLEKLGREAKEAV
B16: d6r1_design_ppi_463_dldesign_0_cycle0_af2pred (protein)
chain: GLIEELLAEARAEVEAEIAARREEARRLAAEGEESEDTEEKRARAEELLAEAAEREAQADSIAAQAAFRRAAELTRQLAAAA
B17: d6r1_design_ppi_575_dldesign_0_cycle0_af2pred (protein)
chain: SAEEEAAKEEAKAVLAQAEAILEQAKALAAQQPWAAGIAALARTAIRLAKESLEKGLELLPDAKALTEAAAGIVAAA
B18: d6r1_design_ppi_583_dldesign_0_cycle1_af2pred (protein)
chain: MNIEELTALAEEHEAKAKALAAAGAPAIEVVSAATLAVRYYNEAAKLLAKIDPAKAKEYTAKAEAIRAAAAAYIRAQLARSAAA
B19: d6r1_design_ppi_484_dldesign_0_cycle1_af2pred (protein)
chain: GEEAERESKEALERVRELLRRLNELAAQRAAHPAELRATAAALVEAGKEALANPNASEEAKQLGAFGVTLGQTVLAALDAAAA
B20: d6r1_design_ppi_138_dldesign_0_cycle1_af2pred (protein)
chain: GKKKEEAEKLIKEAKEVKEKAEEAAKLAKELGNEEAAKAAQKAIEEAEKAIEAAKEGKLEEARLHLAKAKGYLLRAQGLIANKLAAA
B21: d6r1_design_ppi_197_dldesign_0_cycle0_af2pred (protein)
chain: AAELAALEAEFRDQLEVARQAARFSPASAAAFLAGVAASLRRRLPPALGAAFAARADAAAAAARLLGEDPAAGEALFAAVLA
B22: d6r1_design_ppi_198_dldesign_0_cycle1_af2pred (protein)
chain: GEAEKVEKAKEKAAEKINEALALASKGAIEGDVEKVKEAKEILKEAVKEAKAVSPEAAKYAEELAKKAEEIIEAMEKSAKAAA
B23: d6r1_design_ppi_203_dldesign_0_cycle1_af2pred (protein)
chain: AQEQVVKEAQQLLLAASQAISKALVRAAQGTLQQADIEAAQKLIEAAAKAAEKAPPEAKARLNKGVEGLKELLEGALQTAKLAK
B24: d6r1_design_ppi_243_dldesign_0_cycle1_af2pred (protein)
chain: AEAVARAARDARAQIELAEALLKQGLAAAKTDPAQALLAYNAALAAARSAVRIAARAPEVLEEARAALAAVEAAKAKVQAQAA
B25: d6r1_design_ppi_373_dldesign_0_cycle1_af2pred (protein)
chain: EKEELIKKAKEALEKAKKAAKEAAADPELAKKAKKLAEEAKKAVEKAKKSGKEEAKKLAEKAKAAAAKAEAYALLAQGRAAA
B26: d6r1_design_ppi_239_dldesign_0_cycle1_af2pred (protein)
chain: DKAVLEEAEKVFKEALAVAEEIVAEGAKNPAYAAFAKAFAKQLKAQLAEAKKLTPEEALKAAKKLLDAAKQALKLVSE
B27: d6r1_design_ppi_270_dldesign_0_cycle1_af2pred (protein)
chain: EEEKREAAREITERAIEEIRAAAERAAAAGQPGAGVEAGMKIGAEAVRRVREKGTEELAEEAARRMNAALAEAIRAAMALAR
B28: d6r1_design_ppi_2_dldesign_0_cycle0_af2pred (protein)
chain: EEERRRAIEAAEGAVEAARKNLELFREAHPEATEEIARLEARVEEARREAERAREEGASVEEARRVLERARAVQAEITRALHRANLA
B29: d6r1_design_ppi_2_dldesign_0_cycle1_af2pred (protein)
chain: AEAKKKAIEDAEGAAEAAKKFLDLFKEAFPEAKETIAALQAKVEAAKKAAEKARKEGADVATAQAVLDQARAVQVDIINALNEATRS
B30: d6r1_design_ppi_463_dldesign_0_cycle1_af2pred (protein)
chain: GPFEAAYAEALAEVEAEIAALKAEAEKVAAAGKKTGKTAEAAAKAEELKAKAAELEAQKESIAAQRAFRRLAAQTAAQAAAA
B31: d6r1_design_ppi_397_dldesign_0_cycle1_af2pred (protein)
chain: GEEEEEKKRKEEIKKAIKEAAEKAKEAGPAETRPEIEAAEKLALEDPKAGMNRLLAIGAREPATAPYLVEGAEKVSALLKS
B32: d6r1_design_ppi_251_dldesign_0_cycle0_af2pred (protein)
chain: DAARALLLRTAENAAQMLRLLGVDEATAEAVLARLTAAAAAGPAAFAAAARAAAAELEAQPSLNARTAGAALRTAAATAEAEIAAL
B33: d6r1_design_ppi_3_dldesign_0_cycle0_af2pred (protein)
chain: EEELARAAEAARRQAEVAEALAEQAAAADPANQPLADEARRLAERARELAERGATVEEIREALLEVSRAAARAAAALNAAVAA
B34: d6r1_design_ppi_30_dldesign_0_cycle0_af2pred (protein)
chain: EKEEIIKKAKELKEQAEKVLAEDVSPLAKKVAEQAIKHAEKAIEAAKAGDLEEAKAHLSSAEAFVLGLTR
B35: d6r1_design_ppi_468_dldesign_0_cycle1_af2pred (protein)
chain: AQAALDAAIAAARAAAALAREAGDDTAAAFFESAALVLEGGPANMPLAIRLTEAGIRSARARLDPATAAKVAALGEAAIAAARAAAAA
B36: d6r1_design_ppi_311_dldesign_0_cycle1_af2pred (protein)
chain: MTPEEVAARAAELLAWLRAQAALDPEMAALGAAGLELVLAHSPELAARAVRQLERARRMPPADALRVGALIAQAYAAQVERARA
B37: d6r1_design_ppi_377_dldesign_0_cycle0_af2pred (protein)
chain: EEERRRAEELRRRAEEAIERIRASTPEEAARIAGELVAWLGEEARAGTPELAEEARREMARVTREAARVLA
B38: d6r1_design_ppi_575_dldesign_0_cycle1_af2pred (protein)
chain: GAALAAQRAEAREVLARARAIEAQAQALAATQPAAAGIGSLARQAIELASRSLEEGLELLPSARALVEVAAGIVAAA

Sequence of CD276, Q5ZPR3 (Q5ZPR3 whole entry): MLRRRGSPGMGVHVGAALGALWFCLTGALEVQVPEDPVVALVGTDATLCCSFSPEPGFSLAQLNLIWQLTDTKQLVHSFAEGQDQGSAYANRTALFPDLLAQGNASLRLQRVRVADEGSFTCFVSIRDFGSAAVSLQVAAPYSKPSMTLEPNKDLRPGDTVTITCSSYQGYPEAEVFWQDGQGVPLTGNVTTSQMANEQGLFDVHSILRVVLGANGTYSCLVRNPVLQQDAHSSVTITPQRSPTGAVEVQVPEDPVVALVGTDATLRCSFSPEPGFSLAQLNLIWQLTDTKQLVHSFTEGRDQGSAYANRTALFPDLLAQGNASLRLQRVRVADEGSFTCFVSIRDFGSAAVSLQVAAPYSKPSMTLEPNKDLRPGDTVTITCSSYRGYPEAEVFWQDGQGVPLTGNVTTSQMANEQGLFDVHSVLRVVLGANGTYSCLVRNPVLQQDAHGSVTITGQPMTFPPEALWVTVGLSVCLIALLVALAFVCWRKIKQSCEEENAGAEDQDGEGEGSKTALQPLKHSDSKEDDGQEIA

This assay has as its target CD276, Q5ZPR3.
For B1, the “binding in a display sort” value was “not found (inactive)”.
For B2 the value was “not found (inactive)”; for B3, “not found (inactive)”.
As to B4, the “binding in a display sort” value is “not found (inactive)”.
For B5, the “binding in a display sort” value was “not found (inactive)”.
For B6 the value was “not found (inactive)”; for B7, “not found (inactive)”; for B8, “not found (inactive)”.
On to B9, for which the “binding in a display sort” value was “not found (inactive)”.
As for B10, the “binding in a display sort” value was “not found (inactive)”.
As to B11, the “binding in a display sort” value was “not found (inactive)”.
Turning to B12, the “binding in a display sort” value is “not found (inactive)”.
As for B13, the “binding in a display sort” value was “not found (inactive)”.
For B14 the value was “not found (inactive)”; for B15, “not found (inactive)”.
For B16 the value was “not found (inactive)”; for B17, “not found (inactive)”.
For B18 the value was “not found (inactive)”; for B19, “not found (inactive)”.
For the molecule B20, the “binding in a display sort” value was “not found (inactive)”.
For B21 the value was “not found (inactive)”; for B22, “not found (inactive)”.
On to B23, for which the “binding in a display sort” value is “not found (inactive)”.
As for B24, the “binding in a display sort” value is “not found (inactive)”.
As to B25, the “binding in a display sort” value is “not found (inactive)”.
For B26 the value was “not found (inactive)”.
With B27, the “binding in a display sort” value is “not found (inactive)”.
On to B28, for which the “binding in a display sort” value was “not found (inactive)”.
Take B29: the “binding in a display sort” value is “not found (inactive)”.
For B30 the value was “not found (inactive)”.
For B31 the value was “not found (inactive)”; for B32, “not found (inactive)”.
For B33 the value was “not found (inactive)”; for B34, “not found (inactive)”.
On to B35, for which the “binding in a display sort” value is “not found (inactive)”.
For B36 the value was “not found (inactive)”; for B37, “not found (inactive)”; for B38, “not found (inactive)”.

The values are drawn from PMC13494018.
